Inconclusive results are not listed. A number with no mark means an inactive call. Active and inactive are the calls of the source. Calls come from the whole dose curve; as a rule, active = well fitted curve in the direction sought with a large enough effect in the repeat runs; inconclusive = weak or mixed curves; inactive = no such curve, though single readings can be large; an effect the other way counts as inactive or inconclusive.
Assay: qHTS RealTime-Glo MT Cell Viability Assay in HepG2 cells - 8 hour (AID 1224873); note: nearly all actives have a fitted effect of over 55% in size
Settings: RealTime-Glo luminescence; series mostly up to 76.8 µM; viability change, negative = cytotoxic: at the top concentration
How it was run: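 Real-time viability: cells seeded at 600 per well together with NanoLuc and cell-permeant prosubstrate, compounds added after 5 h incubation. Luminescence tracked at 0, 8, 16, 24, 32 and 40 h of exposure.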
% is set by controls: 0 for no effect and ±100 for the full control effect.

SMILES	viability change, negative = cytotoxic
CN(Cc1ccc(C(C)(C)C)cc1)Cc1cccc2ccccc12	-0.0036% [at 35.3 µM]
COc1ccc(-c2nc3ccc(C4=NNC(=O)CC4C)cc3[nH]2)cc1 (stereo not drawn)	-0.465% [at 35.3 µM]
CN1CCC(=C2c3ccccc3Sc3ccccc32)CC1	-5.35% [at 35.3 µM]
CCCCC(=O)OCC(=O)[C@H]1[C@H](C)C[C@H]2[C@@H]3C[C@H](F)C4=CC(=O)C=C[C@]4(C)[C@@]3(F)[C@@H](O)C[C@@]21C	-8.9% [at 35.3 µM]
Clc1ccc2c(c1)CCc1cccnc1C2=C1CCNCC1	-10.9% [at 35.3 µM]
CCn1cc(C(=O)O)c(=O)c2cnc(N3CCNCC3)nc21	-0.592% [at 35.3 µM]
CCOc1ccc(N=Nc2ccc(/C=C/c3ccc(N=Nc4ccc(OCC)cc4)cc3S(=O)(=O)O)c(S(=O)(=O)O)c2)cc1	-24.5%
COc1cc(C(=O)OCCCN2CCCN(CCCOC(=O)c3cc(OC)c(OC)c(OC)c3)CC2)cc(OC)c1OC	-5.74% [at 35.3 µM]
NS(=O)(=O)c1ccc(N2CCCCS2(=O)=O)cc1	5.75% [at 35.3 µM]
CCCCCCCC/C=C\CCCCCCCC(=O)OCC	0.349%
Nc1cc(C(=O)O)c(O)c(S(=O)(=O)O)c1	4.42%
C/C=C/C(=O)CC	1.2% [at 15.8 µM]
ClCCOCCOCCCl	4.13%
CCN(CC)CCNC(=O)c1cc(Br)c(N)cc1OC	8.94% [at 35.3 µM]
O=C(O)C(S)C(S)C(=O)O (stereo not drawn)	5.81% [at 35.3 µM]
O=[N+]([O-])c1ccc2[nH]ncc2c1	-0.45%

SMILES	viability change, negative = cytotoxic
CCCCCCCCCCO[C@@H]1O[C@H](CO)[C@@H](O)[C@H](O)[C@H]1O	-7.49%
CCCCCCCCCCCCCCCCCCOS(=O)(=O)O	-13.4%
CN(C)c1ccc(/C=C/c2ccc([N+](=O)[O-])cc2)cc1	-4.05% [at 6.97 µM]
C[N+]1(C)CCC(OC(=O)C(O)(c2ccccc2)C2CCCC2)C1 (stereo not drawn)	7.5% [at 35.3 µM]
CCO[Si](CCCCl)(OCC)OCC	0.246%
Nc1ncn([C@H]2C[C@H](O)[C@@H](CO)O2)c(=O)n1	5.35% [at 35.3 µM]
O=C1OC(=O)C2C3C=CC(C3)C12 (stereo not drawn)	6.07%
CCCCCCCCO[C@@H]1O[C@H](CO)[C@@H](O)[C@H](O)[C@H]1O	-0.19%
C/C(=C(\CCOP(=O)(O)O)SC(=O)c1ccccc1)N(C=O)Cc1cnc(C)nc1N	2.94% [at 6.97 µM]
CCCCOC(=O)CCCCCCCC(=O)OCCCC	2.27%
CN1C[C@H]2c3ccccc3Oc3ccc(Cl)cc3[C@@H]2C1	-10.4% [at 35.3 µM]
O=C(O)c1ccccc1Cl	-2.87%
Cc1cc(N)c2cc(NC(=O)Nc3ccc4nc(C)cc(N)c4c3)ccc2n1	-0.533% [at 35.3 µM]
CCN(CC)CCOC(=O)C(Cc1cccc2ccccc12)CC1CCCO1 (stereo not drawn)	0.0507% [at 35.3 µM]
C[C@H](CCC(=O)O)[C@H]1CC[C@H]2[C@@H]3CC[C@@H]4C[C@H](O)CC[C@]4(C)[C@H]3C[C@H](O)[C@]12C	-8.51%
CCc1cc(C2=C(C(=O)O)N(c3ccccc3C(F)(F)F)S(=O)(=O)c3ccccc32)cc2c1OCO2	-10%

Assay: qHTS RealTime-Glo MT Cell Viability Assay in HEK293 cells - 40 hour (AID 1224874); note: nearly all actives have a fitted effect of over 50% in size; note: potency is the fitted concentration of half-maximal effect
Settings: RealTime-Glo luminescence; max response: active compounds read low
How it was run: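 Luminescence, which tracks viable cell number through reduction of the prosubstrate to a NanoLuc substrate, was read over continuous 37 C culture. Cells (600/well) were premixed with reagent and rested 5 h before 23 nL of compound in DMSO was pinned.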

SMILES	max response	Potency
CN(Cc1ccc(C(C)(C)C)cc1)Cc1cccc2ccccc12	-22.5%	–
COc1ccc(-c2nc3ccc(C4=NNC(=O)CC4C)cc3[nH]2)cc1 (stereo not drawn)	–	7.56 µM (active)
CCCCC(=O)OCC(=O)[C@H]1[C@H](C)C[C@H]2[C@@H]3C[C@H](F)C4=CC(=O)C=C[C@]4(C)[C@@]3(F)[C@@H](O)C[C@@]21C	-15.1%	–
CCOc1ccc(N=Nc2ccc(/C=C/c3ccc(N=Nc4ccc(OCC)cc4)cc3S(=O)(=O)O)c(S(=O)(=O)O)c2)cc1	-1.09%	–
COc1cc(C(=O)OCCCN2CCCN(CCCOC(=O)c3cc(OC)c(OC)c(OC)c3)CC2)cc(OC)c1OC	–	9.52 µM (active)
NS(=O)(=O)c1ccc(N2CCCCS2(=O)=O)cc1	-0.0797%	–
CCCCCCCC/C=C\CCCCCCCC(=O)OCC	4.58%	–
Nc1cc(C(=O)O)c(O)c(S(=O)(=O)O)c1	9.59%	–
C/C=C/C(=O)CC	4.11%	–
ClCCOCCOCCCl	5.38%	–
CCN(CC)CCNC(=O)c1cc(Br)c(N)cc1OC	10.1%	–
O=[N+]([O-])c1ccc2[nH]ncc2c1	-13.3%	–
C[N+]1(C)CCC(OC(=O)C(O)(c2ccccc2)C2CCCC2)C1 (stereo not drawn)	3.92%	–
CCO[Si](CCCCl)(OCC)OCC	0.203%	–
O=C1OC(=O)C2C3C=CC(C3)C12 (stereo not drawn)	12.9%	–
CCCCOC(=O)CCCCCCCC(=O)OCCCC	2.76%	–
CN1C[C@H]2c3ccccc3Oc3ccc(Cl)cc3[C@@H]2C1	-21.8%	–
O=C(O)c1ccccc1Cl	-1.6%	–
O=C1CCC(=O)O1	3.63%	–
O=C(NCCO[N+](=O)[O-])c1cccnc1	0.0315%	–
CCc1cc(C2=C(C(=O)O)N(c3ccccc3C(F)(F)F)S(=O)(=O)c3ccccc32)cc2c1OCO2	-24.9%	–
